Here are results for 89 compounds from article PMC4336329 (PLoS ONE, 2015).

Molecules are shown by their SMILES. Out of some 310,000 compounds screened, about 14,000 (4.5%) showed an effect of 50% or more. Effects have a minus sign here. For the sample, strong results were picked, then their nearest neighbours and some compounds at random.
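Also: peak tail current of the secondary pulse compared with the same well before compound.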

Chain of human ether-à-go-go-related gene (hERG) potassium channel (Q12809 whole entry, looked up): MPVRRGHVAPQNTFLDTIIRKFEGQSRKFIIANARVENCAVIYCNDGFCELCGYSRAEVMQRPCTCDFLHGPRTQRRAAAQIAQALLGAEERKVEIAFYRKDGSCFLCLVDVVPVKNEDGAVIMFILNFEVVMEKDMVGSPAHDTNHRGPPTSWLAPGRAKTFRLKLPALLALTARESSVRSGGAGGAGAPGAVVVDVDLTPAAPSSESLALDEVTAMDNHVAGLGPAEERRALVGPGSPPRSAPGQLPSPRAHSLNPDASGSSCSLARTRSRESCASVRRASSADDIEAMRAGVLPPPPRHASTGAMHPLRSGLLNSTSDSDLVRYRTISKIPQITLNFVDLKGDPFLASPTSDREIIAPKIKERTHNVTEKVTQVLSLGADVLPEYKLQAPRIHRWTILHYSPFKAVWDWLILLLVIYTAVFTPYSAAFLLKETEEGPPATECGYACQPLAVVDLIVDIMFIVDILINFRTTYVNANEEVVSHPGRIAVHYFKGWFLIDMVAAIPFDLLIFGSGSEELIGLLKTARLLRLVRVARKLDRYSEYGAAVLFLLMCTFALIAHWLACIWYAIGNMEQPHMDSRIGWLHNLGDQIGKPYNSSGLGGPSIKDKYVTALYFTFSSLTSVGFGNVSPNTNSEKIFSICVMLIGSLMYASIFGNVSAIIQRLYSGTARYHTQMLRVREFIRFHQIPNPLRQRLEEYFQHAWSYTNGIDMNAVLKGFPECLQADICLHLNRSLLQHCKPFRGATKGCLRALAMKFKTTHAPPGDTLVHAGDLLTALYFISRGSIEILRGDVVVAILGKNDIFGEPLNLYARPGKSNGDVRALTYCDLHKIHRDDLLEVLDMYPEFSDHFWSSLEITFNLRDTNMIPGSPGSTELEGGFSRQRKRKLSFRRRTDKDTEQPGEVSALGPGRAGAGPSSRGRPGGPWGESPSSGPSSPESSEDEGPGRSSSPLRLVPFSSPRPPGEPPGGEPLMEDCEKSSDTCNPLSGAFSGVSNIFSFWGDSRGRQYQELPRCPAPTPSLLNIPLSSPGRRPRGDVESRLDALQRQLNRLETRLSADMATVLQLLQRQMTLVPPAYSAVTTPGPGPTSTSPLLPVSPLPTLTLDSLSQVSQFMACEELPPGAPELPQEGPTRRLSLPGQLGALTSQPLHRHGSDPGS

This test concerns the target human ether-à-go-go-related gene (hERG) potassium channel (human, UniProt Q12809). The experiment in a line: primary screen, population patch clamp on CHO cells stably expressing hERG; higher = less effect of the substance.
Turning to `O=C(CN1C(=O)/C(=C/c2c(F)cccc2Cl)Oc2ccccc21)NCc1ccco1`, the “hERG current change (%, negative = inhibition) at 10uM” value is given as 10.9%.
The same measure for `Clc1ccccc1CSc1nnc(-c2ccncc2)o1`: -14%; for `COc1ccc(Cl)cc1NC(=O)COC(=O)C1CCCCC1`: 7.15%.
`CCOCCCNC(=S)Nc1ccc2nc(N3CCN(CC)CC3)cc(C)c2c1`: the “hERG current change (%, negative = inhibition) at 10uM” value is on record as 4.36%.
With `C=CCN1CC[C@]23c4c5ccc(O)c4O[C@H]2/C(=N/NC(=O)c2ccccc2)CC[C@@]3(O)[C@H]1C5` the figure was -69.1%; with `Clc1ccc2c(c1)C1=C(C(c3ccncc3)O2)C(c2ccc(Br)cc2)n2ncnc2N1` (centres unmarked), 4.44%.
With `Cc1cc(C)n2nc(C(=O)OCC(=O)Nc3ccc4c(c3)OC(F)(F)O4)nc2n1` the figure was -63.8%.
In the case of `CCOc1c(C)cc2[nH]c(CCC(=O)O)nc2c1C.Cl`, the “hERG current change (%, negative = inhibition) at 10uM” value is given as -0.00982%.
The same measure for `CCOc1ccc(C(=O)N[C@H](C(=O)Nc2ccccc2OC)C(C)C)cc1`: -28.7%; for `Cc1cccc(CN2CCN(C3CCCC3)C(CCO)C2)n1` (centres unmarked): 3.1%.
With `Cl.NC1=NC2(CCCCC2)N(c2cccc(Cl)c2)C(N)=N1` the figure was 27.9%.
With `COC(=O)c1ccc(NC(=O)Cn2cnc3c(nnn3-c3cccc(OC)c3)c2=O)cc1` the figure was 3.08%; with `CCOC(=O)Nc1cccc(NC(=O)c2ccccc2F)c1`, 7.84%; with `CC1(C)Cc2c(C#N)c(N3CCN(C(=O)c4ccco4)CC3)nc(-c3ccco3)c2CS1`, -21.6%.
Consider `O=C(c1ccc2c(=O)n3c(nc2c1)CCCCC3)N1CCN(c2ccc(F)cc2)CC1`, for which the “hERG current change (%, negative = inhibition) at 10uM” value amounted to -42.1%.
`COCCN(CCOC)C(=O)C1CCN(c2ccc(S(=O)(=O)N3CCOCC3)cc2[N+](=O)[O-])CC1`: the “hERG current change (%, negative = inhibition) at 10uM” value is -35.5%.
The same measure for `CCn1c(CN2CCN(CCO)CC2)nc2ccccc21`: 5.04%.
With `Cn1cc(C2=C(c3ccc(Cl)cc3Cl)C(=O)NC2=O)c2ccccc21` the figure was 33%; with `CC1CCCC(C)N1CC(O)COc1c(F)cc(Br)cc1F.Cl` (centres unmarked), -57.7%; with `CCC(Oc1ccccc1)C(=O)Nc1ccc(C)c(S(=O)(=O)N2CCOCC2)c1` (centres unmarked), -18%.
The same measure for `O=C(C1CCCN(S(=O)(=O)c2ccc(Br)s2)C1)N1CCN(c2ccccc2)CC1` (centres unmarked): -63.8%; for `CCn1cc(S(=O)(=O)NCc2ccccc2Br)cn1`: -1.6%.
With `Cl.OC(c1cc(C(F)(F)F)nc2c(C(F)(F)F)cccc12)C1CCCCN1` (centres unmarked), the “hERG current change (%, negative = inhibition) at 10uM” value was -12.4%.
The same measure for `CC(Cc1ccsc1)NCc1cn[nH]c1-c1ccc(F)cc1F` (centres unmarked): -66.3%; for `CCOc1cccc(-c2c(C(=O)N/N=C/c3ccncc3)nnn2-c2nonc2N)c1`: -9.65%; for `Cc1c(Cl)cccc1NC(=S)NC1CCCC1`: -5.1%.
As to `CC(C1CCN(Cc2cn(C)nc2-c2cccc(Cl)c2)CC1)N1CCOCC1` (centres unmarked), the “hERG current change (%, negative = inhibition) at 10uM” value is -26.9%.
For the compound `O=Cc1cc(-c2ccccc2)[nH]c1-c1ccccc1`, the “hERG current change (%, negative = inhibition) at 10uM” value amounted to 22.5%.
The same measure for `CCC(C)(C)NCC(=O)Nc1ccc(OC(F)(F)F)cc1`: -32.7%.
As to `CC(=O)Nc1ccc(C(=O)N/C(=C/c2ccccc2)C(=O)N2CCCCC2)cc1`, the “hERG current change (%, negative = inhibition) at 10uM” value is recorded as 4.57%.
The same measure for `CSc1ccc(CN2CCN(C(=O)COc3ccc(C)cc3)CC2)cc1.O=C(O)C(=O)O`: -60.4%; for `COc1ccccc1NC(=O)C1=C(C)Nc2nc(CCCO)nn2C1c1ccc2c(c1)OCO2` (centres unmarked): 7.42%; for `O=C(O)c1ccc2c(c1)OCCCO2`: 4.27%.
With `O=C(c1ccc(-c2cccc(C(F)(F)F)c2)o1)N1CCOCC1` the figure was -21.8%.
With `CCOCC(=O)Nc1cc(-c2cn3cccnc3n2)ccc1C` the figure was 6.69%; with `Cc1cccc(NC(=O)CN2CCN(C(=O)C3CCN(C(=O)/C=C/c4ccccc4)CC3)CC2)c1C`, -73.9%; with `CC1(C)Cc2cccc(OCC(=O)N3CCN(S(=O)(=O)c4ccccc4F)CC3)c2O1`, -14.6%.
For the compound `COc1ccc(-n2nnnc2CNC(=O)C(=O)c2c[nH]c3ccccc23)cc1`, the “hERG current change (%, negative = inhibition) at 10uM” value was determined as 6.27%.
Regarding `CCN(CC)C(=O)COc1ccc(-c2nnc(N3CCCCC3)c3ccccc23)cc1`, the “hERG current change (%, negative = inhibition) at 10uM” value is recorded as -25.4%.
The same measure for `Cc1ccc(C)c(C(=O)Nc2cc(C)nn2-c2nc(C)cc(C)n2)c1`: 3.98%; for `CCc1ccccc1NC(=O)CN1CCN(C(=O)CCC(=O)N2CCC(c3ccccc3)=N2)CC1`: -58%; for `CN1N=C(C(=O)N2CCN(c3ccc([N+](=O)[O-])cc3)CC2)CCC1=O`: -73%.
With `CCC(C)c1ccccc1NC(=O)C(C)N(C)Cc1cccc(OC)c1.O=C(O)C(=O)O` (centres unmarked) the figure was 11.8%.
Turning to `Cc1ccc(S(=O)(=O)NC(C)c2ccccc2)cc1[N+](=O)[O-]` (centres unmarked), the “hERG current change (%, negative = inhibition) at 10uM” value was 9.16%.
With `Cc1ccc(-c2cc(C(=O)N3CCOCC3)c3ccccc3n2)cc1` the figure was -3.91%; with `CN(CCCN1CCOCC1)C(=O)c1ccc2nc(Cc3cccc(Cl)c3)oc2c1`, -6.26%; with `Cc1ccn2c(=O)nc(SCC(=O)c3ccc(Cl)cc3)nc2c1`, -31.2%.
Consider `CN1CCC(NC(=O)Nc2cccc(C(F)(F)F)c2)CC1`, for which the “hERG current change (%, negative = inhibition) at 10uM” value was -0.705%.
In the case of `COc1ccc(CCN(C)C2CCCN(C(=O)c3sccc3C)C2)cc1OC` (centres unmarked), the “hERG current change (%, negative = inhibition) at 10uM” value is on record as -55%.
The same measure for `CCN(CC)CCCN=Cc1c(O)n(CCc2ccc(F)cc2)c(=O)[nH]c1=O`: -56.1%; for `O=C(Nc1cccc(S(=O)(=O)N2CCCCC2)c1)C1CCC1`: 3.43%.
`CCC(C)C(NC(=O)c1ccccc1NC(=O)c1ccc(OC)cc1)C(=O)NCCCn1ccnc1` (centres unmarked): the “hERG current change (%, negative = inhibition) at 10uM” value is listed as -1.96%.
The same measure for `COc1ccc(CCC(=O)NNC(=O)c2ccc(F)cc2)cc1`: 6.02%.
The same measure for `O=C(NCc1ccc2c(c1)OCO2)C(=O)NCC(c1ccco1)N1CCN(c2ccccc2)CC1` (centres unmarked): 16%; for `COc1cc(SC)ccc1C(=O)NCCNC(=O)c1nonc1N`: -6.81%.
The same measure for `O=C1CC(c2ccco2)CC(O)=C1C=NCCO` (centres unmarked): 7.61%; for `O=S(=O)(Nc1ccccn1)c1ccc(Cl)c2ccccc12`: 19.5%.
Turning to `O=C(Nc1ccc(F)cc1)c1ccc(S(=O)(=O)N2CCOCC2)o1`, the “hERG current change (%, negative = inhibition) at 10uM” value is -13.1%.
The same measure for `COc1ccc(O)c(CN2CCC(n3nccc3NC(=O)c3ccccc3Cl)CC2)c1`: -40.6%; for `Cc1ccc(NC(=O)CSc2nnc(-c3cccs3)n2Cc2ccco2)cc1`: -61.6%; for `CCCCOC(=O)NS(=O)(=O)c1sc(CC(C)C)cc1-c1ccc(Cn2c(CC)nc3c(C)cc(C)nc32)cc1`: 5.9%.
With `CN(Cc1ccccc1)C(=O)Nc1ccccc1` the figure was 7.49%.
The same measure for `Cl.OC(CN1CCNCC1)Cn1c2ccccc2c2ccccc21` (centres unmarked): -6.23%; for `O=C(/C=C/c1ccccc1)N1CCC(c2ccccc2)C1` (centres unmarked): -57.6%; for `Cc1ccc(/C=N/NC(=O)CSc2nc3nc(C)cc(C)n3n2)cc1`: -19.3%.
As for `Cc1cc(N)n(C2CCN(C)CC2)n1`, the “hERG current change (%, negative = inhibition) at 10uM” value was 1.99%.
The same measure for `CC(C)c1csc(CN2CCN(Cc3ccc(F)c(F)c3)C(CCO)C2)n1` (centres unmarked): -19.3%.
With `c1csc(Cn2nnnc2CN2CCN(c3nc4ccccc4s3)CC2)c1` the figure was -46%.
As to `COc1ccc(Cl)cc1NC(=S)N1CCC(c2ccc(C)cc2)C1` (centres unmarked), the “hERG current change (%, negative = inhibition) at 10uM” value turned out to be -1.95%.
With `O=C(COC(=O)CCC1CCCC1)Nc1ccc(Cl)cn1` the figure was 15.2%.
With `COc1ccccc1CNc1cc(CSc2ccc(Cl)cc2)nc(C)n1` the figure was -0.554%.
With `CC(C)c1ccc(NC(=O)CCS(=O)(=O)c2cccc3nonc23)cc1` the figure was 1.81%; with `COc1ccccc1C(=O)NC(CCSC)C(=O)N1CCC(Cc2ccccc2)CC1` (centres unmarked), -23.1%.
For `CC(Cc1ccc(Cl)cc1)N1CCC(n2nccc2NC(=O)C2CCCC2)CC1` (centres unmarked), the “hERG current change (%, negative = inhibition) at 10uM” value is -76.3%.
On to `Cc1cc(C(=O)N2CCCC(N3CCN(c4ccc(F)cc4)CC3)C2)no1` (centres unmarked), for which the “hERG current change (%, negative = inhibition) at 10uM” value stood at -37.7%.
With `O=C(c1ccc(CS(=O)c2cccc(Cl)c2)o1)N1CCOCC1` (centres unmarked) the figure was 10.8%.
With `O=C(c1cc(-c2ccncc2)nc2ccc(Br)cc12)N1CCN(c2ccccn2)CC1` the figure was -37.2%; with `O=C1COc2ccc(C(=O)COC(=O)Cc3ccc(F)cc3)cc2N1`, -23.8%; with `Cc1ccc(OCC(=O)N2CCN(Cc3ccc4c(c3)OCO4)CC2)cc1.O=C(O)C(=O)O`, -15.7%.
With `COc1ccc2c(c1)CCc1c(C(=O)NCCCn3ccnc3)noc1-2` the figure was -50.2%; with `Cc1ccc(C)c(NS(=O)(=O)c2cc(C(=O)Nc3ccccc3-c3ccccc3)ccc2C)c1`, 18.2%; with `CCN1CCN(c2cc(N3CCc4ccccc4C3)c(F)cc2[N+](=O)[O-])CC1`, -51.9%.
Take `O=C(NC1CCCC1)c1ccc(CS(=O)(=O)Cc2ccccc2F)o1`: the “hERG current change (%, negative = inhibition) at 10uM” value is given as -7.89%.
With `CN(Cc1ccccc1)C(=O)C1CCCN(Cc2ccc(Cl)cc2)C1.O=C(O)C(=O)O` (centres unmarked) the figure was -71%; with `CN1CCN(CCN2CCn3c2nc2ccccc23)CC1.Cl`, -7.38%.
The same measure for `CC(NC(=O)C1CCN(C(=O)[C@@H]2Cc3ccccc3CN2)CC1)c1ccccc1` (some centres unmarked): -25.7%.
On to `C=CCn1c(=N)c(C(=O)OCC)cc2c(=O)n3cccc(C)c3nc21`, for which the “hERG current change (%, negative = inhibition) at 10uM” value was -72.9%.
The same measure for `CCn1cc(C(=O)NCc2ccco2)c(=O)c2cc(S(=O)(=O)N3CCCCCC3)ccc21`: -53.3%; for `CC(C)c1cc(C(=O)NCCc2ccccc2)no1`: -40.1%.
